# Measurements: PubChem BioAssay (NCATS)
# A number with no mark means an inactive call. How the calls were made is not given here.
# Test system: HIV-1 nucleocapsid protein NCp7 (binding to TG oligonucleotide)
# Experiment: HIV Nucleocapsid (AID 346);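 further: potency is for inhibitors that block NC binding and lower polarization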
# Conditions: HIV-1 NC / fluorescein-TGTGTGTG probe, fluorescence polarization
# Summary of the method: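 10 nM TG4xF probe with 100 nM nucleocapsid protein in high-salt Hepes pH 7.5 (250mM NaCl) containing 1uM ZnCl2 and reducing agents. Compound inhibition of binding was read as fluorescein polarization after 1 hr at room temperature.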
# Potency means the concentration at half of the fitted maximal effect.
row,Compound,Potency [µM]
1,COc1cccc(Nc2ncc3ncc(=O)n(C4CC4)c3n2)c1,> 4
2,COc1ccccc1-c1nccc(NCc2ccccc2)n1,> 20
3,Cn1c(=O)c(-c2cccs2)nc2cncnc21,> 20
4,COCCn1c(=O)c(-c2ccc(Cl)cc2)nc2cnc(N3CCNCC3)nc21,> 20
5,N#Cc1cccc(NC(=O)N2CCCC3(CCN(S(=O)(=O)c4ccccc4)CC3)C2)c1,> 20
6,O=S(=O)(c1ccccc1)N1CCC[C@@]2(CCN(c3cccc(-c4ccccc4)c3)C2)C1,> 20
7,CC(C)NC(=O)N1CC[C@@]2(CCCN(C(=O)c3ccco3)C2)C1,> 20
8,CNc1ncnc2ccc(-c3cccc(OC)c3)cc12,> 20
9,O=c1c(-c2cccs2)nc2cncnc2n1C1CC1,> 20
10,Cc1cccc(CNc2cc(-c3cccnc3)ncn2)c1,> 20
11,COc1ccccc1CNc1nc(-c2ccc(C(=O)N(C)C)cc2)nc2ccccc12,> 20
12,COc1ncc2nc(CCc3ccccc3)c(=O)n(Cc3cccs3)c2n1,> 20
13,O=c1c(CCc2ccccc2)nc2cncnc2n1-c1ccccc1,> 20
14,Cn1cccc1C(=O)N1CCC2(CC1)CCN(c1ccccn1)CC2,> 20
15,COCCn1c(=O)c(CCc2ccccc2)nc2cnc(OCc3ccccc3)nc21,> 20
16,CN(C)Cc1ccccc1-c1cncnc1NC1CC1,> 20
17,COC(=O)N1CCC[C@@]2(CCN(C(=O)NC(C)C)C2)C1,> 20
18,COc1ccc(NC(=O)N2CC3(CCN(S(=O)(=O)c4ccccc4)CC3)C2)cc1,> 20
19,COc1cccc(-c2nccc(N(C)Cc3ccco3)n2)c1,> 20
20,COc1ccc(Oc2ncc3nc(C)c(=O)n(Cc4ccc(F)cc4)c3n2)cc1,> 20

row,Compound,Potency [µM]
1,COc1cccc(Cn2c(=O)c(-c3cn(C)c4ccccc34)nc3cncnc32)c1,> 20
2,Cc1cccc(CNc2ncnc3ccc(-c4cccnc4)cc23)c1,> 20
3,O=c1c(-c2cc(F)cc(F)c2)nc2cnc(N3CCOCC3)nc2n1-c1ccccc1,> 4
4,COc1ccccc1-c1ccc2ncnc(NCCN3CCOCC3)c2c1,> 20
5,COc1ccccc1CN1CC[C@@]2(CCCN(C(C)=O)C2)C1,> 20
6,COc1cccc(-c2ccc3ncnc(NCc4cccnc4)c3c2)c1,> 20
7,Cc1nc2cnc(N(C)C)nc2n(C[C@H]2CCCO2)c1=O,> 20
8,COc1ccc(Oc2ncc3nc(-c4cccs4)c(=O)n(C)c3n2)cc1,> 20
9,COc1ccc(C(=O)N2CCC[C@@]3(CCN(C(=O)Nc4cccc(C#N)c4)C3)C2)cc1,> 20
10,CN(C)C(=O)c1ccc(-c2cncnc2NCCN2CCOCC2)cc1,> 20
11,O=C(Oc1ccccc1)N1CCC2(CC1)CCN(c1ccncc1)CC2,> 20
12,COc1ccc(-n2c(=O)c(CCc3ccccc3)nc3cnc(N(C)C)nc32)cc1,> 20
13,CS(=O)(=O)Nc1cccc(-c2cc(NCc3ccccc3)ncn2)c1,> 20
14,COc1ccc(-c2nc3cnc(N4CCNCC4)nc3n(-c3ccccc3)c2=O)cc1,> 20
15,COCCn1c(=O)c(-c2ccccc2)nc2cnc(N3CCN(C)CC3)nc21,> 20
16,N#Cc1cccc(-c2ccc3ncnc(NCc4ccccc4)c3c2)c1,> 20
17,Cn1cc(-c2nc3cnc(N4CCNCC4)nc3n(Cc3ccc(F)cc3)c2=O)c2ccccc21,20.8
18,COc1ncc2nc(-c3ccc(F)cc3)c(=O)n(Cc3ccc(F)cc3)c2n1,> 20
19,CN(Cc1ccco1)c1nc(-c2ccoc2)nc2ccccc12,> 20
20,CN1CCN(c2ncc3nc(CCc4ccccc4)c(=O)n(CCC#N)c3n2)CC1,> 20
